Assay results published in the supplement of paper PMC6555819.

Columns and labels:
Test in all cases: PBM binding z-score (relative to random genomic background probes); higher = stronger binding; sequences stand for … in GC…GCGATTGACAGCGTAGAATGAAGG
[1] = system: PPARg:RXRa DBDmut IVT, anti-RXR (DBD mutation: RXRa K156A/R161A, NR concentration 270 nM, RXRa partner concentration 90 nM)
Method in brief: (§1)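 Custom Agilent 4×180K protein-binding microarrays carried double-stranded probes, each with a 34-nt variable region. These regions held direct-repeat seeds, single-nucleotide variants, half-site ablations and random human genomic background sequences. Ligand-free nuclear receptor dimers were incubated on the arrays for 1 h, antibodies against each partner (one per run) detected binding, and scanned fluorescence was regression-normalized. Binding z-scores take the random background probes as reference.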

[2] = system: PPARg:RXRa IVT, anti-PPARg (NR concentration 270 nM, RXRa partner concentration 90 nM)
Method in brief: as §1

[3] = system: PPARg DBDmut:RXRa IVT, anti-PPARg (DBD mutation: PPARg1 K132A/R137A, NR concentration 270 nM, RXRa partner concentration 90 nM)
Method in brief: as §1

[4] = system: PPARg DBDmut IVT, anti-PPARg (DBD mutation: PPARg1 K132A/R137A, NR concentration 270 nM)
Method in brief: as §1

[5] = system: PPARg homodimer (NR concentration 180 nM)
Method in brief: as §1

[6] = system: PXR:RXRa (NR concentration 270 nM, RXRa partner concentration 90 nM)
Method in brief: as §1

[7] = system: PXR homodimer (NR concentration 270 nM)
Method in brief: as §1

[8] = system: RARa:RXR (NR concentration 270 nM, RXRa partner concentration 90 nM)
Method in brief: as §1

[9] = system: RARa homodimer (NR concentration 270 nM)
Method in brief: as §1

[10] = system: RARb:RXRa (NR concentration 270 nM, RXRa partner concentration 90 nM)
Method in brief: as §1

[11] = system: RARb homodimer (NR concentration 270 nM)
Method in brief: as §1

[12] = system: RARg:RXRa (NR concentration 270 nM, RXRa partner concentration 90 nM)
Method in brief: as §1

[13] = system: RARg homodimer (NR concentration 270 nM)
Method in brief: as §1

[14] = system: RXRa DBDmut IVT, anti-RXR (DBD mutation: RXRa K156A/R161A, NR concentration 90 nM)
Method in brief: as §1

[15] = system: RXRa homodimer (NR concentration 180 nM)
Method in brief: as §1

[16] = system: THRa:RXRa (NR concentration 90 nM, RXRa partner concentration 90 nM)
Method in brief: as §1

[17] = system: THRa homodimer (NR concentration 90 nM)
Method in brief: as §1

[18] = system: VDR homodimer (NR concentration 270 nM)
Method in brief: as §1

| Sequence | PBM binding z-score [1] | PBM binding z-score [2] | PBM binding z-score [3] | PBM binding z-score [4] | PBM binding z-score [5] | PBM binding z-score [6] | PBM binding z-score [7] | PBM binding z-score [8] | PBM binding z-score [9] | PBM binding z-score [10] | PBM binding z-score [11] | PBM binding z-score [12] | PBM binding z-score [13] | PBM binding z-score [14] | PBM binding z-score [15] | PBM binding z-score [16] | PBM binding z-score [17] | PBM binding z-score [18] |
| --- | --- | --- | --- | --- | --- | --- | --- | --- | --- | --- | --- | --- | --- | --- | --- | --- | --- | --- |
| TCAAATAGGTAATACAGGTGAAAGTCGGCATCTA | 3.6 | 2.94 | 1.25 | 1.14 | 0.815 | 0.771 | 0.46 | 0.82 | 1.66 | 0.777 | 0.557 | 0.633 | 0.49 | 1.74 | 1.14 | 0.877 | -0.0126 | 0.0898 |
| GCAGACAGGTGAAAGGCAGGTAACTCAGGGTGGC | 0.331 | 0.821 | -0.179 | -1.25 | 0.447 | -0.081 | -0.0558 | 0.332 | 0.233 | 0.812 | 0.611 | 0.314 | -0.0429 | -0.432 | 0.602 | 1.23 | 0.167 | -0.284 |
| CCGAGTAGGTTATGGGGCATGCAGGCAACGGTGA | 2.71 | 3.37 | -0.039 | -0.361 | 0.867 | -0.014 | -0.179 | 0.374 | 0.0539 | 1.03 | 1.15 | 0.72 | 0.548 | -0.675 | 0.867 | 0.102 | -0.321 | -0.0729 |
| CCTGCTAGGTCAGGGTCAGCTAATCTACAGTATG | 3.18 | 3.55 | -0.395 | -0.875 | 0.967 | 2.73 | -0.26 | 3.48 | 0.175 | 4.42 | 4.16 | 4.45 | 5.23 | 1.37 | 4.03 | 3.48 | 1.81 | 1.01 |
| CAAACTAGGTCACGACAGGTCAAAGTCGAATGAC | 8.69 | 9.13 | 4.46 | 5.24 | 4.07 | 6.3 | 0.87 | 6.14 | 1.65 | 5.04 | 4.83 | 6.43 | 6.78 | 2.05 | 6.08 | 5.05 | 2.47 | 2.23 |
| GCATATAGGTAATACAAGGTGAAATTCCGATTGT | 3.71 | 2.81 | 0.826 | 1.54 | 0.323 | 0.55 | 0.0431 | 1.17 | 0.97 | 0.349 | 0.44 | 0.518 | 0.637 | 0.228 | 0.614 | 4.06 | 0.848 | 0.0965 |
| TCATATAGGTAAACAGGTGCAAGTCCGTAAGTTA | 4.3 | 2.74 | 0.88 | 1.48 | 1.13 | 1.33 | 0.685 | 1.34 | 1.57 | 0.765 | 0.278 | 0.453 | 0.0324 | 1.32 | 1.27 | 0.672 | 0.416 | 1.14 |
| TCTTGTAGATCATCAGGTTAAGAAAGCTGGCCAA | 2.18 | 1.18 | 1.16 | 0.736 | 0.119 | 0.47 | -0.117 | 0.63 | 0.422 | 0.398 | 0.398 | 0.0917 | -0.23 | 0.859 | 0.451 | 0.929 | 0.613 | 0.0246 |
| CCTACTGCGCCACGAAAGGTCATTGATTCAGTGA | 0.564 | 1.65 | 1.03 | 0.0242 | 4.6 | 5.41 | 2.88 | 5.88 | 2.27 | 3.86 | 4.75 | 4.62 | 4 | 1.51 | 5.58 | 3.36 | 1.47 | 2.91 |
| CCTTACGGGTCACAAGGTTATAGCACGACGAGCG | 3.76 | 4.65 | 0.482 | 0.244 | 2.41 | 3.87 | 0.686 | 4.98 | 1.2 | 4.15 | 3.71 | 5.7 | 4.75 | 1.18 | 6.05 | 3.26 | 0.935 | 1.54 |
| GCGACTGGGGTAAAGCAGGTTACCATAAGGTTGG | 3.33 | 2.74 | -0.328 | -0.991 | -0.0118 | 0.651 | -0.238 | 0.955 | -0.412 | 0.44 | 0.792 | 0.464 | 0.108 | -0.286 | 1.03 | 2.59 | 0.334 | -0.11 |
| TCGAGTAGATTAGTCGGGGCATTCAGCCAACATA | 0.609 | -0.356 | -0.764 | -0.113 | -0.53 | -0.262 | -0.468 | -0.389 | -0.665 | -0.416 | -0.464 | -0.658 | -0.665 | 0.38 | -0.393 | -0.269 | -0.485 | -0.548 |
| CCTAGCAGGCCAGGGTCCCTCAAGCATTTCGCTT | -0.423 | -0.501 | -1.5 | -1.43 | -0.522 | -0.483 | -0.449 | -0.227 | -0.786 | -0.0655 | -0.427 | -0.683 | -0.827 | -1.15 | -0.657 | -0.281 | -0.649 | -0.542 |
| CGACCTAGGTCATCCAGGACAGTGAATACATTGA | 3.28 | 3.89 | -0.0715 | 0.195 | 2.02 | 2.45 | 0.923 | 3.21 | 0.643 | 4 | 3.41 | 4.75 | 4.97 | 2.6 | 3.37 | 4 | 2.18 | 2.5 |
| TAGCCTAGGTCATTGGGCCAATATAGTACGCATC | 3.03 | 4.13 | 0.385 | 0.532 | 1.58 | 1.83 | -0.353 | 2.69 | -0.0412 | 3.6 | 2.88 | 4.02 | 3.84 | 1.41 | 2.93 | 2.91 | 1.2 | 1.1 |
